# From the supplement of paper PMC10849652
# Targets with a hit are over-represented here; the source holds about 8,800 in all. About 0.5% of all pairs of compound and target were hits. Unmarked numbers belong to inactive results.
# Columns and labels:
# Assay in all cases: log2 fold change, soluble protein after heating vs DMSO (PISA); higher = thermal stabilisation; K562 lysate, 10 uM; active = over 0.2 and 3.5 SD of the protein, either way, in both replicates (recomputed)
# [1] = compound: C#Cc1cccc(Nc2ncnc3cc(OCCOC)c(OCCOC)cc23)c1 [erlotinib]
# In short: (§1)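 Log-two fold change in thermal stability relative to solvent controls is reported from duplicates. For each sample, crude K562 extract from dounce-homogenised pellets in PBS pH 7.4 with 1 mM MgCl2, at 1 mg/mL protein, was treated with 10 μM compound for 30 min. Aliquots heated for 3 min across 48°C-58°C were pooled, brought to 0.5% NP-40 at 4°C and cleared at 21,000xg for 90 min. The supernatant was quantified by TMTpro 16plex LC-MS/MS with channel sums equalised.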
# [2] = compound: C/C(=N\NC(=O)C1=CC(=CC=C1)S(=O)(=O)N2CCOCC2)/C3=C(C=CC(=C3)Cl)O
# In short: as §1
# [3] = compound: C1=CC(=CC=C1C2=NC3=C(N2)C=C(C=C3)C(=O)N)OC4=CC=C(C=C4)Cl
# In short: as §1
# [4] = compound: C1=CC2=C(C=CC(=C2)/C=C\3/C(=O)NC(=NCC4=CC=CS4)S3)N=C1
# In short: as §1
# [5] = compound: C1=CC2=NC=CN=C2C=C1/C=C/3\C(=O)NC(=O)S3
# In short: as §1
# [6] = compound: C1=CC=C(C=C1)C2=NC(=C(N2)C3=CC=NC=C3)C4=CC(=C(C=C4)Cl)O
# In short: as §1
# [7] = compound: C1=CC=C2C(=C1)C3=NNC4=CC=CC(=C43)C2=O
# In short: as §1
# [8] = compound: C1CCN(C1)C(=O)NC2=CC=CC(=C2)NC3=NC=C(C(=N3)NCCC4=CN=CN4)Br
# In short: as §1
# [9] = compound: C1CN(CCC1(CC2=CC=C(C=C2)Cl)N)C3=NC=NC4=C3C=CN4
# In short: as §1
# [10] = compound: C1COCCN1CCN2C3=CC=CC=C3N=C2NC(=O)C4=CC(=CC=C4)[N+](=O)[O-] [IRAK-1-4 Inhibitor I]
# In short: as §1
# [11] = compound: C=CC(=O)N1CCC[C@@H](n2nc(-c3ccc(Oc4ccccc4)cc3)c3c(N)ncnc32)C1 [ibrutinib]
# In short: as §1
# [12] = compound: CC(=O)c1cnc2ccc(-c3cc(Cl)c(O)c(Cl)c3)nc2c1N[C@H]1CC[C@H](CN(C)C)CC1
# In short: as §1
# [13] = compound: CC(C)(C)Cn1c(N)nc2ccc(-c3[nH]c(C(C)(C)C)nc3-c3ccc(F)cc3)nc21 [ralimetinib]
# In short: as §1
# [14] = compound: CC(C)(O)CC(=O)NCCn1ccc2ncnc(Nc3ccc(Oc4cccc(C(F)(F)F)c4)c(Cl)c3)c21
# In short: as §1
# [15] = compound: CC(C)C1=C2N=C(C=C(N2N=C1)NCC3=CC=CC=C3)NCCCCCCN
# In short: as §1
# [16] = compound: CC1=C(C(CC(=O)N1)C2=CC=C(C=C2)C(F)(F)F)C(=O)NC3=C(C=C4C(=C3)C=NN4)F
# In short: as §1
# [17] = compound: CC1=C(C2=C(C=C1)C(=O)C3=CC=CC=C3N2CCCN)C
# In short: as §1
# [18] = compound: CC1=C(C=C(C=C1)NC(=O)C2=CC(=CC=C2)C(C)(C)C#N)NC3=CC4=C(C=C3)N=CN(C4=O)C
# In short: as §1
# [19] = compound: CC1=C(C=C(C=C1)NC(=O)C2=CC(=CC=C2)N(C)C)NC(=O)C3=CC=C(C=C3)O
# In short: as §1
# [20] = compound: CC1=CC=C(C=C1)SC2=C3C=C(SC3=CN=C2)C(=O)N
# In short: as §1
# UniProt P15923, sequence (P15923 whole entry, looked up): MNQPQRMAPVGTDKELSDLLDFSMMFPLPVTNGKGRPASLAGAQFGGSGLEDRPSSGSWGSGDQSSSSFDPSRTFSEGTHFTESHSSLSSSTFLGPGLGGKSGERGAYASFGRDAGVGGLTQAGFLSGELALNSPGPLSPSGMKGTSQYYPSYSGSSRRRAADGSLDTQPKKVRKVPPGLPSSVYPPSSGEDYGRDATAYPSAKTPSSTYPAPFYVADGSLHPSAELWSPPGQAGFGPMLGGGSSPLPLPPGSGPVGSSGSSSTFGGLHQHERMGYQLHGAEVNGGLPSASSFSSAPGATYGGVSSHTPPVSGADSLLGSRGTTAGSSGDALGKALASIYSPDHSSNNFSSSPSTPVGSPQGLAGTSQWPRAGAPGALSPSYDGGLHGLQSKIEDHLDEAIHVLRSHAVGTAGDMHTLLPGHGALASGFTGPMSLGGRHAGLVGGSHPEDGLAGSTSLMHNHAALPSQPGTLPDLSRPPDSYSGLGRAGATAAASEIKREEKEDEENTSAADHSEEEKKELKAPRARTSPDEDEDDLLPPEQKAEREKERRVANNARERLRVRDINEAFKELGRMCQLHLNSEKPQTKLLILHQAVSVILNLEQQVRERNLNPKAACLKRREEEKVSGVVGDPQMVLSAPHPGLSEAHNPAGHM
# UniProt Q9NZ01, sequence (Q9NZ01 whole entry, looked up): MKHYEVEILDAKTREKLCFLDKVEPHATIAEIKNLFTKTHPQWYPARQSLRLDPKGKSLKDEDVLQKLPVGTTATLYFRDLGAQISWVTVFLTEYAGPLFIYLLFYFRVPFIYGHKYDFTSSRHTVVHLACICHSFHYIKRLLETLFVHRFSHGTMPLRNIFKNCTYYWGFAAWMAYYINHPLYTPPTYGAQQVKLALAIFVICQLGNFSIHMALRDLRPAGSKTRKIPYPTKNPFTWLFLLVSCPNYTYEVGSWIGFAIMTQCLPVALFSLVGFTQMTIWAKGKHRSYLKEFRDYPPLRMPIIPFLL
# UniProt Q9BQE3, sequence (Q9BQE3 whole entry, looked up): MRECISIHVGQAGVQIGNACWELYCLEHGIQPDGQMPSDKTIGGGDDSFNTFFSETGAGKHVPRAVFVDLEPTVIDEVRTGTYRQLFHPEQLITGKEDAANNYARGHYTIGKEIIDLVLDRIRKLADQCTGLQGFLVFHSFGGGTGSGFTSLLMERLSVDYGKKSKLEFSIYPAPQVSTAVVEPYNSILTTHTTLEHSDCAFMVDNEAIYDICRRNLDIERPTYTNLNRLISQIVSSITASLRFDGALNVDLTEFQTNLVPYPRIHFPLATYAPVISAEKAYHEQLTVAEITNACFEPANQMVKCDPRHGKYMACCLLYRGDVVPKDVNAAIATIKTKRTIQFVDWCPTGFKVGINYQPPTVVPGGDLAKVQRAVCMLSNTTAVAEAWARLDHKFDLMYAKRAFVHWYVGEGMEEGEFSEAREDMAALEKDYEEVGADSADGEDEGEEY
# UniProt O75865, sequence (O75865 whole entry, looked up): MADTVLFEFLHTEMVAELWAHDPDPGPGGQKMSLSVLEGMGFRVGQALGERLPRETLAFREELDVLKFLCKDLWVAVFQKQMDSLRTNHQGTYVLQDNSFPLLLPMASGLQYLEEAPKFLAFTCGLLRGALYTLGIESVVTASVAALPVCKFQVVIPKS
# UniProt Q96BS2, sequence (Q96BS2 whole entry, looked up): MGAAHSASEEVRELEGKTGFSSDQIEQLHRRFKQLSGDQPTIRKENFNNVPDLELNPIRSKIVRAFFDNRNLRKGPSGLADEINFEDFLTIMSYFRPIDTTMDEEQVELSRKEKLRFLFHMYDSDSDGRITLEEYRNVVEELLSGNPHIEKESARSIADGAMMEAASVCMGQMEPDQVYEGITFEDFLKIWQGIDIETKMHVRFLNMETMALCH
# UniProt Q15628, sequence (Q15628 whole entry, looked up): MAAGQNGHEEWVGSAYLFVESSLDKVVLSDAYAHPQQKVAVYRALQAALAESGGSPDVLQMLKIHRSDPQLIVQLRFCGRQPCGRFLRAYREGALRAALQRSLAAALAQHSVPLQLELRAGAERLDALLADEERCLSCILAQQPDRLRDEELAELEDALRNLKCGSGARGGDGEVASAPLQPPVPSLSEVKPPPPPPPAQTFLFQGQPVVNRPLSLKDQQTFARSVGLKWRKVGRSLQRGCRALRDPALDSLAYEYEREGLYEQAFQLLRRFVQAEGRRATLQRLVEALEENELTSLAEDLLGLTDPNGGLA
# UniProt Q9BUB7, sequence (Q9BUB7 whole entry, looked up): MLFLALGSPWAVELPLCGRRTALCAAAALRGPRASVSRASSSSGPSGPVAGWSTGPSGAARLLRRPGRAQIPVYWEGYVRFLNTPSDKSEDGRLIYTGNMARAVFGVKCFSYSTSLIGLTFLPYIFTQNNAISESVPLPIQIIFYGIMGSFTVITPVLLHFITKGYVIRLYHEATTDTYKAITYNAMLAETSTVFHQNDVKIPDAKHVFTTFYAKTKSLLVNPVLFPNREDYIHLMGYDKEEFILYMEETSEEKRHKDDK
# UniProt P29144, sequence (P29144 whole entry, looked up): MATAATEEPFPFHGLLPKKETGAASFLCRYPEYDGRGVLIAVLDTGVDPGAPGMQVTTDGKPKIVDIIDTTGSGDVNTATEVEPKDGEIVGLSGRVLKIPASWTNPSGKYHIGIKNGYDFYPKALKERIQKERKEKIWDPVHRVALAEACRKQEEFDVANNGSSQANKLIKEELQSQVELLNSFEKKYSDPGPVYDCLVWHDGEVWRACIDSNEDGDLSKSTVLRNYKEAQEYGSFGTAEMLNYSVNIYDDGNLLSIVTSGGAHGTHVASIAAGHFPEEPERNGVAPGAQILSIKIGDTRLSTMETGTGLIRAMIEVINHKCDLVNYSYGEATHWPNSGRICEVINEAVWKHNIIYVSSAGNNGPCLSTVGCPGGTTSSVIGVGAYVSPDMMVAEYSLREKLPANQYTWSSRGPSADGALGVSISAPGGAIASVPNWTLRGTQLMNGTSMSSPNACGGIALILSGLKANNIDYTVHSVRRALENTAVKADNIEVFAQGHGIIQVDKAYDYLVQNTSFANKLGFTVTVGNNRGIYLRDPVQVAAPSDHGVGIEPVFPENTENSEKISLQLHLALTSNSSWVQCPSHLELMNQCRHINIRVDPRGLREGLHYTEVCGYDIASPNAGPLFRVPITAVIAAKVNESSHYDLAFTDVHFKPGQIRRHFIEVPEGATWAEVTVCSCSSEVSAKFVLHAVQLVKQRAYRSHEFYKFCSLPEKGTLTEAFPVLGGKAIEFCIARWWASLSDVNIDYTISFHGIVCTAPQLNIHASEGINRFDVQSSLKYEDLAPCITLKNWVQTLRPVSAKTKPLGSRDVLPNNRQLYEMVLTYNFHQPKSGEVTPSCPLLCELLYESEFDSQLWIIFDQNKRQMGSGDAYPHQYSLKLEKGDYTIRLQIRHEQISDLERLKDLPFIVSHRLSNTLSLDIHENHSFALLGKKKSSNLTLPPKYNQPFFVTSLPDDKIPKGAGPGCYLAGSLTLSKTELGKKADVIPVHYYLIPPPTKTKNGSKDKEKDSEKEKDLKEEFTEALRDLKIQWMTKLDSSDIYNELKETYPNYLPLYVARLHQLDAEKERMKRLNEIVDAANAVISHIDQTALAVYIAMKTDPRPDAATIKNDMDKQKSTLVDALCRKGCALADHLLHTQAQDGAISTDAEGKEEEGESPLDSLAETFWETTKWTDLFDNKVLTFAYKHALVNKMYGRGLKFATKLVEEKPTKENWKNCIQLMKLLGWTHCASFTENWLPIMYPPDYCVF
Target,log2 fold change [1],log2 fold change [2],log2 fold change [3],log2 fold change [4],log2 fold change [5],log2 fold change [6],log2 fold change [7],log2 fold change [8],log2 fold change [9],log2 fold change [10],log2 fold change [11],log2 fold change [12],log2 fold change [13],log2 fold change [14],log2 fold change [15],log2 fold change [16],log2 fold change [17],log2 fold change [18],log2 fold change [19],log2 fold change [20]
TMEM70 (UniProt Q9BUB7),-0.018,-0.003,-0.106,0.03,0.038,-0.073,0.011,0.006,-0.028,0.086,0.001,-0.026,0.012,-0.063,-0.002,-0.01,0.01,0.103,0.058,0.003
TRADD (UniProt Q15628),0.053,0.258 (active),0.03,-0.224,0.009,-0.013,0.251,0.029,0.076,0.033,0.013,0.017,-0.005,-0.012,-0.018,-0.015,-0.001,0.017,0.021,0.019
TESC (UniProt Q96BS2),-0.043,0.042,0.03,0.074,-0.042,-0.006,0.036,0.003,0.04,-0.003,0.065,-0.029,0.005,0.056,-0.055,0.043,0.015,0,-0.013,-0.077
TECR (UniProt Q9NZ01),0.024,-0.029,-0.113,0.019,0.083,-0.013,-0.066,-0.008,0.028,0.038,-0.003,0.037,0,-0.046,-0.003,0.044,0.041,-0.031,0.06,0.025
TPP2 (UniProt P29144),-0.001,-0.098,0.01,0.001,0.006,0,-0.02,-0.003,-0.005,-0.002,-0.018,-0.016,-0.002,0.014,-0.012,-0.013,0.003,0.008,0.012,0.002
TCF3 (UniProt P15923),0.027,-0.028,0.067,0.004,0.016,0.011,0.07,-0.005,0.022,0.04,0.001,0.027,0.014,-0.028,-0.005,-0.034,-0.074,-0.061,-0.045,-0.016
TRAPPC6A isoform 2 (UniProt O75865),0.018,0.095,0.002,0.049,-0.055,-0.016,-0.005,0.154,0.095,0.047,-0.023,-0.011,-0.027,-0.037,-0.031,-0.052,0.012,0.008,0.004,-0.062
TUBA1C (UniProt Q9BQE3),0.007,-0.028,0.044,-0.019,-0.012,0.031,-0.077,-0.008,0.014,0.04,-0.001,0.017,0.007,-0.043,0.032,0.015,-0.035,-0.012,0.043,0.009
